Laboratory results: PubChem BioAssay (NCI)
This is part of a sample that, as a whole, favours compounds with a hit. Of some 79,000 tested, about 15% had one in any assay. Rule as the data show it: active = growth inhibition above about 70%; inactive = the rest.

Legend:
[1] = NCI Yeast Anticancer Drug Screen. Data for the rad50 strain (AID 155);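 also: 0% = growth of vehicle-only cultures of the same strain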; details: S. cerevisiae rad50 strain growth inhibition; at 50.0 µM; stronger effect = higher value
Outline: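 Inhibition values express reduced yeast growth in compound-treated cultures relative to vehicle-treated controls.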

[2] = NCI Yeast Anticancer Drug Screen. Data for the mec2-1 strain (AID 157); details: S. cerevisiae mec2-1 strain, at 50.0 µM, stronger effect = higher value
Outline: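 Using mec2-1 yeast: add compound, measure growth, express inhibition versus vehicle-treated cultures.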

[3] = NCI Yeast Anticancer Drug Screen. Data for the sgs1 mgt1 strain (AID 161);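 also: 0% = growth of cultures given vehicle only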; details: S. cerevisiae sgs1 mgt1 strain, at 50.0 µM, stronger effect = higher value
Outline: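 Growth of a repair-deficient yeast mutant was monitored after compound treatment and expressed as inhibition relative to vehicle-treated cultures.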

[4] = NCI Yeast Anticancer Drug Screen. Data for the cln2 rad14 strain (AID 165);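 also: 0% = growth equal to vehicle treated cultures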; details: S. cerevisiae cln2 rad14 strain, at 50.0 µM, stronger effect = higher value
Outline: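 Yeast strain cln2 rad14, bearing defects in cell cycle control and DNA repair, serves as the test system; values reflect growth inhibition compared with vehicle.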

[5] = NCI Yeast Anticancer Drug Screen. Data for the bub3 strain (AID 167); details: S. cerevisiae bub3 mutant strain, at 50.0 µM, stronger effect = higher value
Outline: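 Steps: expose the mutant yeast strain to compound; grow alongside vehicle-treated cultures; measure growth; express inhibition against the vehicle cultures.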

[6] = NCI Yeast Anticancer Drug Screen. Data for the mlh1 rad18 strain (AID 175); details: S. cerevisiae mlh1 rad18 strain growth inhibition; at 50.0 µM; stronger effect = higher value
Outline: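 Steps: expose repair-defective yeast to compound; measure growth; express inhibition against vehicle-treated controls.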

Measured: growth inhibition

CCOC(=O)C1=C(C(=O)c2ccc(OC)cc2)C(c2ccc(OC)c(OC)c2)C(C(=O)c2ccc(OC)cc2)=C(C(=O)OCC)N1
inactive: [1] -44.4% | [2] -20% | [3] -32.2% | [4] -24.6% | [5] -23% | [6] -18.8%

CCCCCCCCCCCCc1c2ccccc2cc2ccccc12
inactive: [1] 3.55% | [2] -3.8% | [3] -4.7% | [4] -11.4% | [5] 25.1% | [6] 9.5%

Cc1[nH]c2ccccc2c1CC1CC(=O)OC1=O (centres undefined)
inactive: [1] -8.35% | [2] -18.6% | [3] 12.5% | [4] 6.3% | [5] -9.15% | [6] -7.15%

COc1cc2nc(C)oc(=O)c2cc1OC
inactive: [1] 19.1% | [2] -16.8% | [3] 10.9% | [4] -28.4% | [5] -12.3% | [6] 0.85%

NC=O
inactive: [1] -9.45% | [2] 11.2% | [3] 7.1% | [4] -1.4% | [5] -0.15% | [6] -11.7%

COc1cc(C)c2c(c1)C=C[C@@H]1[C@@H]2CC[C@]2(C)C(=O)CC[C@@H]12
inactive: [1] -10.1% | [2] 3.3% | [3] -2.55% | [4] -48.2% | [5] -0.05% | [6] -3.1%

O=C1c2ccccc2-c2ccc(N3C(=O)c4c(Br)c(Br)c(Br)c(Br)c4C3=O)cc21
inactive: [1] 10.6% | [2] -2.2% | [3] 12.9% | [4] -36.8% | [5] -4.6% | [6] -17.5%

O=C(CCN1CCOCC1)Nc1ccc(F)cc1F
inactive: [1] -18.8% | [2] 3.35% | [3] -3.15% | [4] 7.25% | [5] -36.5% | [6] -6.1%

O=[N+]([O-])c1ccc(N=Nc2c(O)c3ccccc3c3ccccc23)c([N+](=O)[O-])c1
inactive: [1] 46.6% | [2] 10.3% | [3] 27.9% | [4] 25.9% | [5] 6.1% | [6] 23.2%

CN(C)/C=C/C(=O)c1ccccc1
inactive: [1] 61.6% | [2] 30.1% | [3] 17.6% | [4] -16.4% | [5] 6.05% | [6] 8.95%

O=C(OCc1ccccc1CN1CCCC1)c1cccc(Cl)c1
inactive: [1] 2.8% | [2] -3.75% | [3] -8.1% | [4] -7.2% | [5] 8.35% | [6] 2.65%

O=C(C[n+]1cccc(Br)c1)c1ccc(F)cc1
inactive: [1] 16.1% | [2] 19.9% | [3] 9.6% | [4] 21.4% | [5] 3.35% | [6] 10.2%

Clc1ccc(CSc2cnnc(SCc3ccc(Cl)cc3)c2SCc2ccc(Cl)cc2)cc1
inactive: [1] -11.4% | [2] 15.2% | [3] -10.9% | [4] -60% | [5] -3.75% | [6] -30.4%

CON(C)c1nc2ccccc2o1
inactive: [1] -22.1% | [2] -8.45% | [3] -9% | [4] -16.8% | [5] -2.3% | [6] -17.6%

Cc1cc2nc(-c3cc4cc(Cl)cc(Cl)c4oc3=O)[nH]c2cc1C
inactive: [1] 10.6% | [2] 17.8% | [3] 2.7% | [4] -5.4% | [5] 17.2% | [6] -0.4%

C=CCNC(=S)Nc1cc(Cl)ccc1OC
inactive: [1] 6.15% | [2] 8.45% | [3] -2.45% | [4] -5.45% | [5] 1.2% | [6] 7.1%

CC(=O)OC1CC(=O)OC(C)(C)C2CC(=O)C3(C)C(CCC4(C)C(c5ccoc5)OC(=O)C5OC543)C12C (centres undefined)
inactive: [1] 20.5% | [2] -18.3% | [3] 11.1% | [4] 2.85% | [5] -6.55% | [6] 21.1%

CC(C)CC(C)(CC(C)C)C(=O)O
inactive: [1] 9.95% | [2] -7.75% | [3] 7.8% | [4] -1.5% | [5] -1.3% | [6] 11.8%

ON1c2ccc3ccccc3c2C=CC1(c1ccccc1)c1ccccc1
inactive: [1] -12.7% | [2] -2.75% | [3] -12.6% | [4] 23.2% | [5] 16.5% | [6] 10.9%
